Compound activity (PubChem)
gsp agonist: qHTS for Agonist of gsp, the Etiologic Mutation Responsible for Fibrous Dysplasia/McCune-Albright Syndrome: qHTS. AID 624287, 2012. 340,000 compounds, 0.13% hits. gsp mutant cells, cAMP HTRF, 30 min. Potency, µM (titrated, usually from 76.9 µM), without a hit: at the top dose activation (cAMP increase), usual class: activators; active = well fitted activation curve with a large enough effect; inconclusive = small, poorly fitted or top-dose-only effect, or another doubt; inactive = no such curve, though single readings can be large or run the other way; cell line not stated here;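 note: phosphodiesterase inhibitor Ro 20-1724 added with compounds to block cAMP breakdown; potency is the fitted concentration of half-maximal effect; nearly all actives have a fitted effect of over 60% in size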
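Cells stably selected in G418 were plated at 2000/well, grown 16-24 hr, then given compounds in DMSO with the PDE inhibitor […] (300 uM solution added) for 30 min at 37C; cAMP was read by HTRF.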
RXFP1 ag: qHTS Assay for Agonists of the Relaxin Receptor RXFP1. 370,000 compounds, 0.3% hits. Potency, µM (doses to about 57.5 µM), inactives show at the top dose activation, usual class: activators. Relaxin receptor 1 (Homo sapiens), Q9HBX9. HEK293T-RXFP1 cAMP TR-FRET, 30 min; response scale: percent of porcine relaxin response, buffer zero. AID 2676, 2010; note: potency is the fitted concentration of half-maximal effect; % is set by controls: 0 for no effect and ±100 for the full control effect; nearly all actives have a fitted effect of over 60% in size
Target sequence (Q9HBX9 whole entry, looked up): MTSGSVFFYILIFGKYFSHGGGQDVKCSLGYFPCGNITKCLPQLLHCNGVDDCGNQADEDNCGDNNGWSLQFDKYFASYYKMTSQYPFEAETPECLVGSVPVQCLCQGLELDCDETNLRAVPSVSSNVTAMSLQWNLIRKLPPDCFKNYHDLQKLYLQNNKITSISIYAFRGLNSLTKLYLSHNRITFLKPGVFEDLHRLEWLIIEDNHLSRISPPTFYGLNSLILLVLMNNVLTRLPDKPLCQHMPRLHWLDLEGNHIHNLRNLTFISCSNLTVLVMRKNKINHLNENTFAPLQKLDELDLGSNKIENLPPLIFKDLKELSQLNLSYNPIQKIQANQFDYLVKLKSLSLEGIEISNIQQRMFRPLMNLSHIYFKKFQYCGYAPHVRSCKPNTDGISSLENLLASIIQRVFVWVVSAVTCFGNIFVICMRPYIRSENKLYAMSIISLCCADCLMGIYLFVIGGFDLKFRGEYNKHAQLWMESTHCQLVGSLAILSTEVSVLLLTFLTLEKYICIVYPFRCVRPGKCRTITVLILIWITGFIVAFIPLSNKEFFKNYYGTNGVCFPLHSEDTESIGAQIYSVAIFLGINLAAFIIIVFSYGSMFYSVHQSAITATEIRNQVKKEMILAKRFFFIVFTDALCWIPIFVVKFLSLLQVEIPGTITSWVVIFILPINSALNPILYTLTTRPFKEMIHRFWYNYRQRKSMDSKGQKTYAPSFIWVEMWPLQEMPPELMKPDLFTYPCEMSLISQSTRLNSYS
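Agonist response is measured as cAMP accumulation in an RXFP1-transfected HEK293T line under PDE4 inhibition. Values are scaled between buffer-only and 29 nM porcine relaxin, and EC50s come from standard Hill equation fits.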
gsp antagonist: qHTS for Antagonists of gsp, the Etiologic Mutation Responsible for Fibrous Dysplasia/McCune-Albright Syndrome: qHTS | gsp-mutant cells, cAMP HTRF, 30 min | Potency, µM (highest dose often 76.9 µM), without a hit: top-dose activity change, negative = inhibition, hits mostly inhibitors | 340,000 compounds, 0.4% hits; calls by dose curve; cell line not stated here;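 note: intracellular cAMP measured with PDE inhibitor Ro 20-1724 present during compound exposure; potency is the fitted concentration of half-maximal effect; % is set by controls: 0 for no effect and ±100 for the full control effect; nearly all actives have a fitted effect of over 65% in size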
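Cells in G418 medium, seeded 16-24 h, 37C; buffer exchange to DPBS + 1 mM CaCl2, 0.5 mM MgCl2, 0.05% BSA; cpds in DMSO + […] (300 uM stock), 30 min 37C; HTRF cAMP detection.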
PTHR1 agonist: qHTS for PTHR1 Agonists: Primary Screen. Parathyroid hormone/parathyroid hormone-related peptide receptor (Homo sapiens), Q03431. HEK293 GP2 PTHR1 cells, GloSensor cAMP luminescence, 1 h. Potency, µM (series often up to 115 µM), inactives show at the top dose activation, hits mostly activators. 410,000 compounds, 0.075% hits. AID 743266, 2014; note: potency is the fitted concentration of half-maximal effect; nearly all actives have a fitted effect of over 55% in size
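HEK-293-derived GP2 cells expressing PTHR1 and a GloSensor cAMP reporter, 3,000/well, plated overnight, given luciferin plus IBMX (each 0.5 mM as added) for 1 h at 37 °C, then compound for 1 h at 37 °C. Luminescence was read after 15 min at room temperature.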
RXFP1 antag: qHTS Assay for Antagonists of the Relaxin Receptor RXFP1. activity change, negative = inhibition, % at 57.5 µM. HEK293-RXFP1, relaxin-stimulated cAMP HTRF, 30 min; active compounds read low. 350,000 compounds, 0.59% hits. AID 1259400, 2018;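 active = activity change of -60% or lower, but not beyond a set lower limit; inconclusive = change between -60% and -40%, or beyond the set limit; inactive = change above -40%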; note: % is set by controls: 0 for no effect and ±100 for the full control effect
Numbers without * were called inactive; i = inactive; ? = inconclusive; . = no result given; ! = a repeat was not active; [ ] = dose if it differs, or a comment. Sampled rows, rich in hits. Any-hit rate of the full collection: about 1%. Unless noted, calls come from the whole dose curve; as a rule, active = well fitted curve in the direction sought with a large enough effect; inconclusive = small, poorly fitted or top-dose-only effect, or another doubt; inactive = no such curve, though single readings can be large; an effect the other way counts as inactive or inconclusive.

SMILES	gsp agonist	RXFP1 ag	gsp antagonist	PTHR1 agonist	RXFP1 antag
CCc1ccc(S(=O)(=O)c2nnn3c2nc(NCCc2ccccc2)c2sccc23)cc1	.	5%	.	-57%	-10
Cc1ccc(NC(=O)CN(C)S(=O)(=O)c2ccc3c(c2)n(C)c(=O)c(=O)n3C)cc1C	.	11%	.	i	2
O=C1C=CC(=O)N1c1ccc2c(c1)Cc1cc(F)ccc1-2	?	.	10%	-17%	-20
CCn1c(SCC(=O)Nc2nccs2)nnc1-c1ccc(S(=O)(=O)N2CCCCCC2)cc1	20%	1%	40µM*	-10%	8
O=S(=O)(/N=C(\c1ccccc1)N1CCOCC1)c1ccc(Cl)cc1	-11%	1%	0%	-25%	4
O=C(CNS(=O)(=O)c1ccccc1)NCC(=O)OCc1ccc(Cl)cc1	7.9µM*	0%	0%	-22%	4
COc1ccc(S(=O)(=O)NCc2ccc3c(c2)CCN3C(=O)c2ccccc2)cc1OC	.	-3%	.	-23%	11
CN(C)c1ccc(Cc2cc3c(O)ccc(O)c3cc(Cc3ccc(N(C)C)cc3)c2=O)cc1	-49%	.	-15%	-23%	-107*
CCCSCCCNC(=O)C1CCN(C(=O)c2cnn(-c3ccccc3)c2-n2cccc2)CC1	.	-2%	.	i	.
COC(=O)C(Cc1csc2ccc(Cl)cc12)NC(=O)c1ccc(Cl)cc1 (centres undefined)	4%	-1%	-15%	-11%	-68*
Cc1ccc(NC(=O)C2CCCN(S(=O)(=O)c3cccs3)C2)c(C)c1 (centres undefined)	.	2%	.	i	-19
CC(NC(=O)CSc1nc(-c2cccc(Cl)c2)nc2cc(=O)[nH]n12)c1nc2ccccc2n1C (centres undefined)	.	1%	.	1%	4
COc1ccc(NS(=O)(=O)c2ccc(O)c(NC(=O)c3ccc(S(=O)(=O)N4CCCCCC4)cc3)c2)cc1	-2%	10%	?	-31%	-22
Cc1cc(C)n(C(=O)CNC(=O)c2ccc(C(C)(C)C)cc2)n1	8%	-3%	1%	-42%	-116*
COc1ccc(S(=O)(=O)Nc2cc3c(cc2NCc2ccccc2)n(C)c(=O)n3C)cc1	.	28µM*	.	-25%	4
CC(C)(C)c1ccc(OCC(=O)N(Cc2ccco2)Cc2ccccc2F)cc1	.	-4%	.	i	-95*
NC(=O)CC(NC(=O)Cc1cccc2ccccc12)c1ccc(N2CCCCCCC2)c([N+](=O)[O-])c1 (centres undefined)	-5%	-1%	50µM*	-31%	.
CCc1nnc(NC(=O)CSc2nnc(-c3cc4ccccc4cc3O)n2CC)s1	4%	0%	28µM*	-16%	-20
COc1cccc(NC(=O)CSc2nc3ccc(NC(=O)c4cccs4)cc3s2)c1	.	2%	.	-1%	.
CCn1cc(C(=O)NCCc2ccccc2)c(=O)c2cc(S(=O)(=O)N3CCc4ccccc4C3)ccc21	.	0%	.	i	.
CCCCc1ccc(NC(=O)CSc2nc(=O)n(CCN(C)C)c3c2CCC3)cc1	16%[15.4 µM]	0%	-8%	-33%	-85*
CC(=O)N1CCc2cc(CNC(=O)Cc3ccc(F)cc3)ccc21	.	3%	.	i	-6
COc1cccc(Cl)c1NC(=O)N1CCc2c([nH]c3ccccc23)C1C(F)(F)F (centres undefined)	?	-2%	-15%	-3%	-75*
Cn1c(=O)c2c(nc(Cc3ccc(N)cc3)n2C)n(C)c1=O	?	16µM*	7%	i	-2
CCc1ccccc1N(C)C(=O)Cn1cnc2sc(C)c(S(=O)(=O)N3CCN(c4ncccn4)CC3)c2c1=O	.	0%	.	-1%	.
N#Cc1c(-c2ccco2)nc(SCc2ccc(F)cc2)[nH]c1=O	?	25µM*	22%	-9%[57.5 µM]	25
N#Cc1c(-c2ccccc2)nc(SCc2ccc(Cl)cc2)[nH]c1=O	21%[15.4 µM]	4%	-17%	i	-38
CC1CCC(C(C)C)C(OC(=O)Cn2c(-c3ccccc3)[n+](C)c3ccccc32)C1 (centres undefined)	?	0%	3%	-32%	-71*
Cc1nnc(NC(=O)CCCCCN2C(=O)C3C4C=CC(C4)C3C2=O)s1 (centres undefined)	-119%	2%	50µM*	i	.
